# Measurements published in PubChem BioAssay (EPA / NIEHS).
# Inconclusive results are not listed. The source made the active and inactive calls. How the source made its calls: active means hit-call score of the fitted dose curve at least 0.9, where 1 is the maximum; inconclusive means response in the unintended direction; inactive means score below 0.9.
# Target: human Opioid Receptor Mu (Opiate Mu), OPRM1 (gene 4988) (UniProt P35372)
# Experiment: NVS_GPCR_hOpiate_mu: NovaScreen (NVS) G Protein-Coupled Receptor Assay for human Opioid Receptor Mu (Opiate Mu) (AID 2283290);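 further: hits lower bound tracer signal versus DMSO meaning displacement of the ligand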
# Method: NVS_GPCR_hOpiate_mu is a biochemical, single-readout assay that uses extracted gene-proteins from CHO in a cell-free assay. Measurements were taken 2.5 hours after chemical dosing in a 96-well plate.NVS_GPCR_hOpiate_mu is one of one assay component(s) measured or calculated from the NVS_GPCR_hOpiate_mu assay. It is designed to make measurements of radioligand binding, a form of binding reporter, as detected with scintillation counting signals by Filter-based radiodetection technology.Data from the assay component NVS_GPCR_hOpiate_mu was analyzed into 1 assay endpoint. This assay endpoint, NVS_GPCR_hOpiate_mu, was analyzed in the positive analysis fitting direction relative to DMSO as the negative control and baseline of activity. Using a type of binding reporter, loss-of-signal activity can be used to understand changes in the binding as they relate to the gene OPRM1. Furthermore, this assay endpoint can be referred to as a primary readout, because the performed assay has only produced 1 assay endpoint. To generalize the intended target to other relatable targets, this assay endpoint is annotated to the gpcr intended target family, where the subfamily is rhodopsin-like receptor.
# Binding assays used specific radioligands (tritiated, iodinated) with non-radioactive competitive displacement ligands in agonist or antagonist protocols (as indicated) and various reference compounds and inhibitors to titrate specific binding to receptors and transporters. Most enzyme assays (CYPs, kinases, phosphatases, proteases, HDACs) used recombinant protein and specific substrates (fluorescence mostly, some colorimetric and radioactive) and inhibitors, followed by a biochemical separation of substrate and product. All assays for the biochemical HTS were initially run in duplicate at a single concentration (10 uM for CYP450 assays and 25 uM for all others). […] Each assay was run with positive and negative controls, and concurrent controls on every plate. The follow-up (secondary) screen tested active chemical-pairs in concentration series, as well as a few additional assays not tested in the primary screen, some selected negative inactives, and several cases re-run in the concentration series for confirmatory purposes.
# Sequence of human Opioid Receptor Mu (Opiate Mu), OPRM1 (gene 4988) (P35372 whole entry, looked up): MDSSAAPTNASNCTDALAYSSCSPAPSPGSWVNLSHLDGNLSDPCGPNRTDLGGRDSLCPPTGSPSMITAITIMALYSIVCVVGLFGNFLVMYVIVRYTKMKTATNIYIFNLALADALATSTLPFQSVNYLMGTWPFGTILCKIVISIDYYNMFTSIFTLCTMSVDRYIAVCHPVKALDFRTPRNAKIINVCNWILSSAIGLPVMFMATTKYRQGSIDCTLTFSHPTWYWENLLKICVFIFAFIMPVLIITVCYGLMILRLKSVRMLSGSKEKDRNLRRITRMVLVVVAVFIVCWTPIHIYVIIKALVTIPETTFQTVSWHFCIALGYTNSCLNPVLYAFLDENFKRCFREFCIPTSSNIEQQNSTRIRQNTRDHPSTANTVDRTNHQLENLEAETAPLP
SMILES,outcome,AC50
O=[N+]([O-])c1ccc(Oc2ccc(Cl)cc2Cl)cc1,inactive,
CCCCCCCCn1sccc1=O,,7.66 µM (active)
N#CC(Br)(Br)C(N)=O,inactive,
O=C(N[C@H](c1ccccc1)[C@@H]1CN2CCC1CC2)c1c(Cl)ccc(C(F)(F)F)c1Cl,,10.1 µM (active)
[Cl-].[Cl-].[Hg+2],,0.197 µM (active)
Nc1ccc(Cl)cc1N,,39.5 µM (active)
CCC[CH2][Sn]([Cl])([CH2]CCC)[CH2]CCC,inactive,
CCOC(=O)[C@]1(c2ccccc2)Oc2ccccc2[C@@H]1N,,13.1 µM (active)
O=[N+]([O-])C(Br)(CO)CO,inactive,
COP(=S)(OC)SCN1C(=O)c2ccccc2C1=O,inactive,
